# ChEMBL document CHEMBL1961873, “Compounds: GSK PKIS; Assays: Nanosyn kinase panel” (2012)
# Columns and labels:
# [1] = target: Death-associated protein kinase 1 (Homo sapiens) (UniProt P53355); conditions: at 1 µM;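 note: each value is a mean inhibition figure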
# [2] = target: T1, Serine/threonine-protein kinase DCLK2 (Homo sapiens) (UniProt Q8N568); conditions: at 0.1 µM
# T1 sequence (whole entry): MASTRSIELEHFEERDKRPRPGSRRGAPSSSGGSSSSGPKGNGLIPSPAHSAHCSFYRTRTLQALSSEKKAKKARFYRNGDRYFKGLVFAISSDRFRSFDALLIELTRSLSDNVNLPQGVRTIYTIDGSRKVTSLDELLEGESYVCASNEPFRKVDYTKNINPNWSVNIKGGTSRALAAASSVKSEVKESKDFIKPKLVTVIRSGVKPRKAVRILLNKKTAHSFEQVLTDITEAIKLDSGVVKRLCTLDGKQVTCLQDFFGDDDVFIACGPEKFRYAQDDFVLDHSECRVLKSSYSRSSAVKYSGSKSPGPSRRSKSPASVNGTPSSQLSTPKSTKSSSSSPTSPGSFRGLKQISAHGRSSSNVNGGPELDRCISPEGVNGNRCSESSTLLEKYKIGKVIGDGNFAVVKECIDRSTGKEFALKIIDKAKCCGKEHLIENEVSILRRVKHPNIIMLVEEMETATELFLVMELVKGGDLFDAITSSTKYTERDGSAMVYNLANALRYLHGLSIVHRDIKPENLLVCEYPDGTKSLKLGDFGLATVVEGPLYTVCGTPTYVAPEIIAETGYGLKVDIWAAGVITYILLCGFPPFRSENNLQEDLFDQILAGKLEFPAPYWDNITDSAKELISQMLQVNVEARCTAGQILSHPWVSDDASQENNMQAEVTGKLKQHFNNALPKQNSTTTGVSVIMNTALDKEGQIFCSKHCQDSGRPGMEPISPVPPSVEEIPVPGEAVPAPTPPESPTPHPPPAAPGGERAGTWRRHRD
# [3] = target: T1, Serine/threonine-protein kinase DCLK2 (Homo sapiens); conditions: at 1 µM
# [4] = target: MAP kinase-activated protein kinase 2 (Homo sapiens) (UniProt P49137); conditions: at 0.1 µM
# [5] = target: MAP kinase-activated protein kinase 2 (Homo sapiens) (UniProt P49137); conditions: at 1 µM
# [6] = target: MAP kinase-activated protein kinase 3 (Homo sapiens) (UniProt Q16644); conditions: at 0.1 µM
# [7] = target: MAP kinase-activated protein kinase 3 (Homo sapiens) (UniProt Q16644); conditions: at 1 µM
# [8] = target: Serine/threonine-protein kinase MARK1 (Homo sapiens) (UniProt Q9P0L2); conditions: at 0.1 µM
# [9] = target: Serine/threonine-protein kinase MARK1 (Homo sapiens) (UniProt Q9P0L2); conditions: at 1 µM
# [10] = target: MAP/microtubule affinity-regulating kinase 3 (Homo sapiens) (UniProt P27448); conditions: at 0.1 µM
# [11] = target: MAP/microtubule affinity-regulating kinase 3 (Homo sapiens) (UniProt P27448); conditions: at 1 µM
# [12] = target: T2, MAP/microtubule affinity-regulating kinase 4 (Homo sapiens) (UniProt Q96L34); conditions: at 0.1 µM
# T2 sequence (whole entry): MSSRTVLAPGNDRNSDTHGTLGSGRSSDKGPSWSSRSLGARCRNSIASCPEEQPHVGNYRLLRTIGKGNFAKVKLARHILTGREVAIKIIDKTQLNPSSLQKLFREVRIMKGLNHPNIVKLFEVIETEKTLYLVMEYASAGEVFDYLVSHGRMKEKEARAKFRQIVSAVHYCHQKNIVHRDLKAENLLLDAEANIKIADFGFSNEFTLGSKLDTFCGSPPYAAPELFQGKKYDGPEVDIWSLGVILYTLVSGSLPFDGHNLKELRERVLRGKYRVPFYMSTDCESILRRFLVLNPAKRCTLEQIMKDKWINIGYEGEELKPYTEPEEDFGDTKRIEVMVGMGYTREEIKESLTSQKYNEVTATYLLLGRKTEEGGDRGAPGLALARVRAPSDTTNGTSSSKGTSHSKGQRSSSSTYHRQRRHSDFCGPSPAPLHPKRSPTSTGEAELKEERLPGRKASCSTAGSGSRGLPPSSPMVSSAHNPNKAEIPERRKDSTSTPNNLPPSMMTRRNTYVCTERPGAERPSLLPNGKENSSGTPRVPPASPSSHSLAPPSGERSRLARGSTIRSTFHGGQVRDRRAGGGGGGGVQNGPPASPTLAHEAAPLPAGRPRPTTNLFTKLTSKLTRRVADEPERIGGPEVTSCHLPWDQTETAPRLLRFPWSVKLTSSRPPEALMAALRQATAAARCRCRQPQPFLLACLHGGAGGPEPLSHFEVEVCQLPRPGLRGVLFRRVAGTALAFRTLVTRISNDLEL
# [13] = target: T2, MAP/microtubule affinity-regulating kinase 4 (Homo sapiens); conditions: at 1 µM
# [14] = target: Maternal embryonic leucine zipper kinase (Homo sapiens) (UniProt Q14680); conditions: at 0.1 µM
# [15] = target: Maternal embryonic leucine zipper kinase (Homo sapiens) (UniProt Q14680); conditions: at 1 µM
# [16] = target: MAP kinase-interacting serine/threonine-protein kinase 1 (Homo sapiens) (UniProt Q9BUB5); conditions: at 0.1 µM
# [17] = target: MAP kinase-interacting serine/threonine-protein kinase 1 (Homo sapiens) (UniProt Q9BUB5); conditions: at 1 µM
# [18] = target: MAP kinase-interacting serine/threonine-protein kinase 2 (Homo sapiens) (UniProt Q9HBH9); conditions: at 0.1 µM
# [19] = target: MAP kinase-interacting serine/threonine-protein kinase 2 (Homo sapiens) (UniProt Q9HBH9); conditions: at 1 µM
# [20] = target: Serine/threonine-protein kinase MARK2 (Homo sapiens) (UniProt Q7KZI7); conditions: at 0.1 µM;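 note: mean percent inhibition of PAR-1Balpha kinase activity, reported from the GSK PKIS screen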
# Serine/threonine-protein kinase MARK2 (Homo sapiens), sequence (Q7KZI7 whole entry): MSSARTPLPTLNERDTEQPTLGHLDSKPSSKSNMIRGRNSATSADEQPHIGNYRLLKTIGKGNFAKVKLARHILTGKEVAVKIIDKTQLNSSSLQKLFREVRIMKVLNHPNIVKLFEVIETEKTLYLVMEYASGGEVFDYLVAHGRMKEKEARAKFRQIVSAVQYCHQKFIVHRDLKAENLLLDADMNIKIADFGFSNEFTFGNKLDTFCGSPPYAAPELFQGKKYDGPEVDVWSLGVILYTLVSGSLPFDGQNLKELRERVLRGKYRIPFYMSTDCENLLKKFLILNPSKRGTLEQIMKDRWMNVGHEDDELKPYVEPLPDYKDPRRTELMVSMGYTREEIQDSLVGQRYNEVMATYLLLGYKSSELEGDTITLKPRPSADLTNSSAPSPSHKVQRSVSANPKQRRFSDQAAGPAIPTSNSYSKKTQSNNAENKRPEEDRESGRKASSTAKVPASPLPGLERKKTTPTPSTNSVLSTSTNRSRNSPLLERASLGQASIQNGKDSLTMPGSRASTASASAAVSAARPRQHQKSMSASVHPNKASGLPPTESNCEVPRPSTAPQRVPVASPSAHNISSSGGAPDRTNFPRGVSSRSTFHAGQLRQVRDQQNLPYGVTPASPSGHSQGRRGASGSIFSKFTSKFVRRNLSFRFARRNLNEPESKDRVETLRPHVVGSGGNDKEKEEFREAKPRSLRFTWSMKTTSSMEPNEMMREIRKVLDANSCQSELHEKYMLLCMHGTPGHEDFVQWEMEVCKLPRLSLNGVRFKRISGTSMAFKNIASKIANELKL
# MAP kinase-activated protein kinase 3 (Homo sapiens), sequence (Q16644 whole entry, looked up): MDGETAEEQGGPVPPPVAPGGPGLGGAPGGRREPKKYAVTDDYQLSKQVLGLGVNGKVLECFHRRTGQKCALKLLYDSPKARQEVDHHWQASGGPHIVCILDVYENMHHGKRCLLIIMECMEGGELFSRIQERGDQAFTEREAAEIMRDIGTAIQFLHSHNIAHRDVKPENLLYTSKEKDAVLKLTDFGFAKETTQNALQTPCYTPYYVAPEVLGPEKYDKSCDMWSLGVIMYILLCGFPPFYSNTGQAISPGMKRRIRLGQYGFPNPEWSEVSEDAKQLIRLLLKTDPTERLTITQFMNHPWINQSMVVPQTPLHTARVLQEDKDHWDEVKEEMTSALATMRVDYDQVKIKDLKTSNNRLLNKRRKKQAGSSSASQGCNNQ
# MAP kinase-interacting serine/threonine-protein kinase 2 (Homo sapiens), sequence (Q9HBH9 whole entry, looked up): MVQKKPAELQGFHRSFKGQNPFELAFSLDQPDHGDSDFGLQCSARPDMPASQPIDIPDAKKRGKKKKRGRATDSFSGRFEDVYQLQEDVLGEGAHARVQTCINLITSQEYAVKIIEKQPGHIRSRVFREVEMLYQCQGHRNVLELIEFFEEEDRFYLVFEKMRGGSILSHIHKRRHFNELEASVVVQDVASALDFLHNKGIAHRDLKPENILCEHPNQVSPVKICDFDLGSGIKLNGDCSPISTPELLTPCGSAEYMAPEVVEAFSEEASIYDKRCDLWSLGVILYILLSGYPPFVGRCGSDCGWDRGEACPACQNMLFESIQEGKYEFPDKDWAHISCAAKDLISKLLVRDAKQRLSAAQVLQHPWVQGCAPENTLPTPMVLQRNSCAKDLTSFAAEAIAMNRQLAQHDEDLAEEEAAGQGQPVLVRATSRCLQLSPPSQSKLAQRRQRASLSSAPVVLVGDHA
# MAP kinase-interacting serine/threonine-protein kinase 1 (Homo sapiens), sequence (Q9BUB5 whole entry, looked up): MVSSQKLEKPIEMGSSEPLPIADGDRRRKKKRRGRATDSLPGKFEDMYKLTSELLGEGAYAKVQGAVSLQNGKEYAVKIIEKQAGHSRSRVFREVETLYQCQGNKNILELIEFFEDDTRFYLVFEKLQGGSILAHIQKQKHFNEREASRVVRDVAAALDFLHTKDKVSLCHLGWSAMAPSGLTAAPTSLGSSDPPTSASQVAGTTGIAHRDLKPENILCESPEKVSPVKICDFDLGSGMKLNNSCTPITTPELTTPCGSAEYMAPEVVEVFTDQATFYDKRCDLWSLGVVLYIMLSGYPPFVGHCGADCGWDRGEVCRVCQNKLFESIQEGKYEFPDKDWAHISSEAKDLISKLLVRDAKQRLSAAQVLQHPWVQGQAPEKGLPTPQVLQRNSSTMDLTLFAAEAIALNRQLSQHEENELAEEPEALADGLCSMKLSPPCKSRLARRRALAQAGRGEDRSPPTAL
# MAP kinase-activated protein kinase 2 (Homo sapiens), sequence (P49137 whole entry, looked up): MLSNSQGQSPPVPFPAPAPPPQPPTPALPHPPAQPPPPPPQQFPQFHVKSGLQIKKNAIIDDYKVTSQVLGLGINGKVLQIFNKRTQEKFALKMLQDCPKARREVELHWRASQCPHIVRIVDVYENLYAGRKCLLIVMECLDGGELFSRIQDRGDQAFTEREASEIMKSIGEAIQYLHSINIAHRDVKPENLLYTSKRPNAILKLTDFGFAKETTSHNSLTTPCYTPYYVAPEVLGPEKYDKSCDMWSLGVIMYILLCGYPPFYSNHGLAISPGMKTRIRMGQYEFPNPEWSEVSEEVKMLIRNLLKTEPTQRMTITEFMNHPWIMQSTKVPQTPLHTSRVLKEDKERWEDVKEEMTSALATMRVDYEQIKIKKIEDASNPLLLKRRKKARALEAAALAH
# Maternal embryonic leucine zipper kinase (Homo sapiens), sequence (Q14680 whole entry, looked up): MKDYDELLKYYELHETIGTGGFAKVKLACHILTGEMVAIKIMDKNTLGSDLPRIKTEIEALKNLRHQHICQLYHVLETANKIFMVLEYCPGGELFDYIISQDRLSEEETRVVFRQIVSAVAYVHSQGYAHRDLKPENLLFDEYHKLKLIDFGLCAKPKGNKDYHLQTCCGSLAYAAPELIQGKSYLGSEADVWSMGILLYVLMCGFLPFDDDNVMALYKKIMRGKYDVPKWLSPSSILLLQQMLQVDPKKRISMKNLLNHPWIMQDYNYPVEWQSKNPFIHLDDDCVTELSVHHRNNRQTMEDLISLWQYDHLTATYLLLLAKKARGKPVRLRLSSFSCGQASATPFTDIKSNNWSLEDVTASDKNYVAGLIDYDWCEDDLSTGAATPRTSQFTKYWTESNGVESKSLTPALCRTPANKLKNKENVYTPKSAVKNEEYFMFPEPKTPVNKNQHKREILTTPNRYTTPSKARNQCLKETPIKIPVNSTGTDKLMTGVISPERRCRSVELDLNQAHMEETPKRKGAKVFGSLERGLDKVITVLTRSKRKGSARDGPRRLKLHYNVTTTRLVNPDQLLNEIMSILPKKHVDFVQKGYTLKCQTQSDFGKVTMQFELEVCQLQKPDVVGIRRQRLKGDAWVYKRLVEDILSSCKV
# Serine/threonine-protein kinase MARK1 (Homo sapiens), sequence (Q9P0L2 whole entry, looked up): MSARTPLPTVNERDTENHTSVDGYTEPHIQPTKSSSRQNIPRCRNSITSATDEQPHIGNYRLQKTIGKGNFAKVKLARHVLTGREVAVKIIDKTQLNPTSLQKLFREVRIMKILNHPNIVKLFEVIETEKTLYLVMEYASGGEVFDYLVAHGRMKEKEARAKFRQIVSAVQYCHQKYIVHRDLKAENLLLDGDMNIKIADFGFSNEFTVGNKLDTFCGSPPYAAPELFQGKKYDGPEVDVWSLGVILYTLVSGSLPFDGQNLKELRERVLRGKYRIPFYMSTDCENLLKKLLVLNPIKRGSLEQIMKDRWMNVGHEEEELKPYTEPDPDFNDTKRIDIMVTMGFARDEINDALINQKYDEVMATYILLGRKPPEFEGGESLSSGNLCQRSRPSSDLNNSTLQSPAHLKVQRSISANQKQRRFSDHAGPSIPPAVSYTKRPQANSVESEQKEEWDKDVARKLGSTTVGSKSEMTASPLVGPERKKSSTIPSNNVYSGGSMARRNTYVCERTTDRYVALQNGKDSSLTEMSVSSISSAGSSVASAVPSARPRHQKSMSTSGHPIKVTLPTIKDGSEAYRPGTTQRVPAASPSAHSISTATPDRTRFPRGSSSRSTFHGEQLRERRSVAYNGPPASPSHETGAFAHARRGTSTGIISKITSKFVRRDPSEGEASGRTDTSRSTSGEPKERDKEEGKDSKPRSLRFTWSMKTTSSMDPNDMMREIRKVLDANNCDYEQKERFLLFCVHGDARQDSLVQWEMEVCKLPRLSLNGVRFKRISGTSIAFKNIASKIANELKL
# MAP/microtubule affinity-regulating kinase 3 (Homo sapiens), sequence (P27448 whole entry, looked up): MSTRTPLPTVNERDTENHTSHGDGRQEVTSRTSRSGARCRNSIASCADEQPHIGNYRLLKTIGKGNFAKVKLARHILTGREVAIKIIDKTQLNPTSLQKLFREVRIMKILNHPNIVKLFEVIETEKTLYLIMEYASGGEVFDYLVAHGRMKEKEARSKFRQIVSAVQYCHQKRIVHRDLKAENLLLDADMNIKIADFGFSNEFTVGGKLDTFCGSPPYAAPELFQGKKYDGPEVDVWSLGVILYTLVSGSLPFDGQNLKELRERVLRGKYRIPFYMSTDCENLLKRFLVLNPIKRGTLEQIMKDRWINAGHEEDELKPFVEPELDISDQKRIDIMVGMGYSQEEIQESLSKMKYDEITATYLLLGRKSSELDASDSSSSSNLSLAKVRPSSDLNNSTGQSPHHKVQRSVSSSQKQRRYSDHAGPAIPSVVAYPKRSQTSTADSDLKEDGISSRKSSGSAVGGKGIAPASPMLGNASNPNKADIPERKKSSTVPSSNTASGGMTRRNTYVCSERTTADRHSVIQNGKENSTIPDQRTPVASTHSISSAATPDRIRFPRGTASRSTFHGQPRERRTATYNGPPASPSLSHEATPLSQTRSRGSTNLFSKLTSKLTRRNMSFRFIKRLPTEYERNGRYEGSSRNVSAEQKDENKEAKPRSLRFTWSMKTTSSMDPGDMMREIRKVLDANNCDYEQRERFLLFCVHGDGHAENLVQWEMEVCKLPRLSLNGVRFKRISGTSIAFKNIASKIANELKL
SMILES,inhibition [1] [%],inhibition [2] [%],inhibition [3] [%],inhibition [4] [%],inhibition [5] [%],inhibition [6] [%],inhibition [7] [%],inhibition [8] [%],inhibition [9] [%],inhibition [10] [%],inhibition [11] [%],inhibition [12] [%],inhibition [13] [%],inhibition [14] [%],inhibition [15] [%],inhibition [16] [%],inhibition [17] [%],inhibition [18] [%],inhibition [19] [%],inhibition [20] [%]
Cc1ccc(O)cc1Nc1ccnc2ccc(S(C)(=O)=O)cc12,13.2,2.11,1.09,4.78,5.17,14.2,24.2,4.73,7.33,2.7,4.85,2.23,1.71,4.23,9.23,3.85,12.2,1.97,9.18,2.65
CN(C)CCCn1c(-c2nonc2N)nc2cnccc21,5.9,0.05,2.05,2.54,1.94,4.24,4.17,3.64,6.1,4.25,3.45,2.41,3.46,6.89,20.1,1.87,5.5,0.54,-0.09,1.6
Cc1ccc2c(-c3ccnc(Nc4cccc(C(F)(F)F)c4)n3)c(-c3ccccc3)nn2n1,-5.56,0.64,2.53,-1.16,-0.78,15.6,27.2,1.58,4.76,-0.41,3.93,2.61,2.82,5.84,10.4,3.3,4.19,2.04,3.52,1.89
C[C@@H](Oc1cc(-n2cnc3ccc(OCC4CCN(C)CC4)cc32)sc1C(N)=O)c1ccccc1C(F)(F)F,3.7,-1.44,0.02,-1.73,-1.24,-0.96,-1.6,8.37,50.7,6.29,57.6,8.72,49.9,0.09,22,0.35,1.61,1.1,4.25,8.53
N#Cc1cccc(Nc2nccc(-c3cnn4ncccc34)n2)c1,3.93,2.04,0.56,2.34,1.6,2.17,5,6.5,15.2,2.34,13.1,1.74,9.89,12.5,55.9,6.09,22.5,5.65,33,1.3
O=C(Nc1ccc(Oc2ccc3[nH]c(NC(=O)c4ccco4)nc3c2)cc1)Nc1cc(C(F)(F)F)ccc1F,-1.29,-4.07,-5.38,-0.82,-1.43,2.85,16.3,-1.16,0.35,-0.52,-0.23,0.1,2.11,0.54,8.57,3.42,28.4,2.04,37.3,-0.8
